The subject of assay [1] is Zika virus NS2B-NS3 protease (linked construct). In words: Primary screen NINDS Rhodamine qHTS for Zika virus inhibitors (AID 1347160). Further: nearly all actives have a fitted effect of over 55% in size. Further: potency means the concentration at half of the fitted maximal effect. Summed up: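 Each compound, titrated, sat 15 min with 25 nM linked protease before 1.5 microM Rhodamine110 substrate went in. Fluorescence gain over the next 15 min, in pH 8.0 Tris with Tween 20, gave Hill-fitted curves.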
In general terms: qHTS replaces the single test concentration by a dilution series.

The nature of assay [2]: Confirmatory screen NINDS Rhodamine qHTS for Zika virus inhibitors (AID 1347161). Further: nearly all actives have a fitted effect of over 60% in size. Further: potency means the concentration at half of the fitted maximal effect. Summed up: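 Purified NS2B-NS3 protease with the NS2B hydrophilic domain joined by a flexible linker (25 nM) in 10 mM Tris-HCl pH 8.0, 0.01% Tween 20, preincubated 15 min at RT with compound; Rhodamine110 peptide substrate 1.5 µM; fluorescence change over 15 min; 4-parameter Hill fit.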
Assay [3] concerns Zika virus NS2B-NS3 protease (linked). Nature of the assay: 384 well plate NINDS AMC confirmatory qHTS for Zika virus inhibitors (AID 1347163). Further: nearly all actives have a fitted effect of over 50% in size. Further: potency means the concentration at half of the fitted maximal effect. Summed up:
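Fluorescence at 355/460 nm was read after 25 minutes of cleavage of 30 microM Ac-VKTGKR-AMC at room temperature, in the dark. Before substrate addition, compounds (up to 1 mM final) sat ~15 minutes with 5, 30 or 60 nM linked protease. Signals were normalized to no-enzyme and no-inhibitor wells.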

Assay [4] deals with Zika virus NS2B-NS3 protease (linked construct). Nature of the assay: 384 well plate NINDS Rhodamine confirmatory qHTS for Zika virus inhibitors (AID 1347164).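 Further: fluorescence from protease cleavage of Ac-LKRR-rhodamine 110 substrate; top concentration of the series differs between compounds; nearly all actives have a fitted effect of over 65% in size.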 Summed up:
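Fluorescence read at ex 485 nm/em 538 nm, 25 min after adding 10 microM Ac-LKRR-Rd substrate at room temperature in the dark; signal normalized to no-enzyme and no-inhibitor controls. Enzyme final 5, 30 or 60 nM; compounds, ~15 min preincubation.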

A short description of assay [5]: Vero cells viability qHTS for Zika virus inhibitors (AID 1347167). Summed up:
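To flag cytotoxic protease inhibitors, viability is measured by ATP-dependent luminescence (CellTiter Glo) after cells attached overnight receive compound for 24 to 48 hours in DMEM with 4% FBS.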

Assay [6] is described as follows: Tertiary RLuc qRT-PCR qHTS assay for Zika virus inhibitors (AID 1347169). Further: nearly all actives have a fitted effect of over 55% in size. Further: potency means the concentration at half of the fitted maximal effect. Summed up:
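Luminescence read-out: live-cell Renilla luciferase substrate applied to infected Vero cells, signal measured after 1-1.5 hrs. Cells had received compound before ZIKV-RLuc (Cambodian strain, MOI 1-2) infection and were incubated 48-72 hrs at 37 degrees C.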

A short description of assay [7]: qHTS to identify inhibitors of the type 1 interferon - major histocompatibility complex class I in skeletal muscle: primary screen against the NCATS Mechanism Interrogation Plate v5.0 (MIPE) Libary (AID 1347411). Further: nearly all actives have a fitted effect of over 65% in size. Further: potency means the concentration at half of the fitted maximal effect. Summed up: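 Seed engineered human myoblasts (HLA-B HiBit) in medium without dexamethasone containing 4 ng/ml IFN-beta; after 1 hr add compound titrations (top 46 uM final). Incubate 24 hrs at 37 C, lyse 10 min with HiBiT reagent, read luminescence.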

Several values for one entry are separate records, joined by “and”; a condition that tells them apart may be missing. Identical values can stand only once. Results filed as inconclusive are left out. Entries that show only a call come without a potency. Activity calls are given as the source filed them. The call rests on the fitted dose curve; in most records, active means well fitted curve in the direction sought with a large enough effect; inconclusive means small, poorly fitted or top-dose-only effect, or another doubt; inactive means no such curve, though single readings can be large; an effect the other way counts as inactive or inconclusive.

With `NC1(Cc2ccc(Cl)cc2)CCN(c2ncnc3[nH]ccc23)CC1`, in assay [1], the Potency result is “inactive”. For `N#Cc1c(O)c2c(-c3ccc(-c4ccccc4O)cc3)csc2[nH]c1=O`, the Potency was 2.51 µM (active) in assay [1]; 2.2 µM (active) and 2.48 µM (active) in assay [2]; 8.91 µM (active) in assay [3]. Also, the Potency result in assay [4], in assay [5], in assay [6] and in assay [7] was “inactive” in each case. In the case of `Nc1ccccc1NC(=O)c1ccc(CNc2nccc(-c3cccnc3)n2)cc1`, in assay [1], the Potency entry is “inactive”. On to `CC(C)(O)c1cc2nc(-c3cnc(N)nc3)nc(N3CCOCC3)c2s1`, for which the Potency result in assay [1] is “inactive”. With `CN(C)Cc1c(C(=O)NCCOc2ccc(C(=O)NO)cc2)oc2ccccc12`, the Potency result in assay [1] was “inactive”. With `Cc1cc(CN2CCN(c3c(Br)cnc4nc(-c5ccc(N6CCN(C)CC6)cc5)[nH]c34)CC2)no1`, the Potency result in assay [1], in assay [2] and in assay [3] was “inactive” each time. The Potency in assay [7] is 6.58 µM (active). For `COc1ccc(C(=O)CC2(O)C(=O)Nc3c(Cl)ccc(Cl)c32)cc1` (stereo unspecified), the Potency entry in assay [1] is “inactive”. For `CCn1nnc2c(N3CCOCC3)nc(-c3ccc(NC(=O)Nc4ccc(C(=O)N5CCN(C)CC5)cc4)cc3)nc21`, the Potency result in assay [1] was “inactive”.

In the case of `Cc1cc(Nc2cc(CN3CCOCC3)c3nc(C)c(Cc4ccc(Cl)cc4F)n3n2)n[nH]1`, the Potency entry in assay [1] is “inactive”.

On to `COc1c(OCCCN2CCOCC2)ccc2c3n(c(=NC(=O)c4cnc(N)nc4)nc12)CCN3`, for which, in assay [1], the outcome is “inactive [at 10.7 µM]”. Consider `CNC(=O)c1nn(C)c2c1C(C)(C)Cc1cnc(Nc3ccc(N4CCN(C)CC4)cc3)nc1-2`, for which the Potency entry in assay [1] is “inactive”. Take `COc1cc2c(Nc3ccc(NC(=O)c4ccccc4)cc3)ncnc2cc1OCCCN1CCOCC1`: the Potency entry in assay [1] was “inactive”. For the molecule `O=C(Nc1nc2cccc(-c3ccc(CN4CCS(=O)(=O)CC4)cc3)n2n1)C1CC1`, in assay [1], the Potency result was “inactive”. Same read-out and setting: next, `COc1ccc2c(c1)CC[C@@H](CN(C)CC(=O)O)[C@H]2c1ccccc1`: “inactive”.

As for `CCc1c2c(nc3ccc(O)cc13)-c1cc3c(c(=O)n1C2)COC(=O)[C@]3(O)CC`, the results for the Potency in assay [1], in assay [6] and in assay [7] were 10 µM (active), 0.0658 µM (active) and 1.17 µM (active), respectively. In assay [2], the Potency result was “inactive”. Consider `CCOC(=O)C1=C(C)NC2=C(C(=O)CC(C)(C)C2)C1c1ccc(-c2ccccc2)cc1` (stereo unspecified), for which the Potency result in assay [1], in assay [2], in assay [3], in assay [4] and in assay [5] was “inactive” in each case. The Potency in assay [7] is 3.3 µM (active). For the molecule `CC1(C)CC(=O)c2c(C(F)(F)F)nn(-c3ccc(C(N)=O)c(NC4CCC(OC(=O)CN)CC4)c3)c2C1` (stereo unspecified), the Potency result in assay [1] was “inactive”. Take `Cn1c2ccccc2c2c3c(c4c5ccccc5n(CCC#N)c4c21)CNC3=O`: the Potency result in assay [1] was “inactive”. In the case of `CN1CCC(CNc2ccc3ncc(-c4cccc(OC(F)(F)F)c4)n3n2)CC1`, the Potency entry in assay [2] is “inactive”.

The values above are taken from PubChem BioAssay (NCATS).
